In PubChem BioAssay AID1159580 (chemical genetic matrix, 2015):
Among all 5,500 compounds or so, about 2,000 (36%) were called active. Roughly 18% stayed inconclusive and do not appear here. No stated cut-off is given here; in the data, active means normalized growth mostly below about 0.91 (no sharp cut-off); inconclusive means no clear call, values can overlap the other calls; inactive means mostly above about 0.92. Some of the results follow.

Assay: chemical genetic growth profiling, strain panel (AID 1159580);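 further: tested at 20 µM; growth read once vehicle control cultures reached saturation at 30 °C; 1 = growth at the plate median or of vehicle wells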
Settings: S. cerevisiae deletion strains, growth OD

Measured: normalized growth

COc1ccc([C@@H]2Sc3ccccc3N(CCN(C)C)C(=O)[C@@H]2OC(C)=O)cc1
inactive: locus YAL013W, strain DEP1, stronger effect = lower value 0.989 | locus YAL040C, strain CLN3, stronger effect = lower value 1.01 | locus YCL061C, strain MRC1 (second series), stronger effect = lower value 0.988 | locus YDR150W, strain NUM1, stronger effect = lower value 1.01 | locus YDR363W, strain ESC2, stronger effect = lower value 0.951 | locus YER002W, strain NOP16, stronger effect = lower value 1.02 | locus YGR078C, strain PAC10, stronger effect = lower value 0.961 | locus YGR229C, strain SMI1, stronger effect = lower value 0.971 | locus YJR075W, strain HOC1, stronger effect = lower value 1 | locus YMR263W, strain SAP30, stronger effect = lower value 0.993 | locus YMR307W, strain GAS1, stronger effect = lower value 1 | locus YNL153C, strain GIM3, stronger effect = lower value 1.01 | locus YNL175C, strain NOP13, stronger effect = lower value 0.99 | locus YNL197C, strain WHI3, stronger effect = lower value 1.1 | locus YNL224C, strain SQS1, stronger effect = lower value 1.02 | locus YNL322C, strain KRE1, stronger effect = lower value 0.967 | locus YOR083W, strain WHI5 (second series), stronger effect = lower value 1.03 | locus YPL055C, strain LGE1, stronger effect = lower value 0.955 | locus YPL241C, strain CIN2, stronger effect = lower value 0.988
